For some of these results: Entries with a potency or affinity are not part of this list. The list shows a part of the results. Active and inactive are the calls of the source.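 How the source made its calls, unless noted: active means calcium signal cut by more than 3 SD below the full-agonist control yet still positive, in both repeats and the earlier primary screen; inactive means the rest.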
Tests used:
[1] = target: Potassium voltage-gated channel subfamily KQT member 1 (Homo sapiens) (UniProt P51787); assay: KCNQ1 channel inhibitors, confirmation, orthogonal assay, cell-based, automated electrophysiology (AID 624120;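 active means KCNQ1 current drop exceeding 3 SD of negative control wells, seen in both duplicate runs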); settings: KCNQ1-CHO cells, automated patch clamp current; at 10 µM
[2] = system: TRPC4 beta (transient receptor potential cation channel C4), mouse; assay: activators of mouse TRPC4 channel, confirmation, cell-based, Fluo4 calcium, HEK293 TRPC4beta/mu-opioid, duplicates, 10 µM (AID 2426;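 active means fluorescence ratio normalized to control raised more than 50% in primary screen plus both repeat runs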;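 on activation: percent rise of integrated ratio over buffer wells lacking compound which define 0%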); settings: Fluo4 calcium fluorescence, at 10 µM; hits give high values
[3] = system: transient receptor potential cation channel C4 beta (TRPC4), mouse; assay: activators of mouse TRPC4 channel, confirmation, cell-based, second round, Fluo4, HEK293 TRPC4beta/mu-opioid, 1 µM (AID 2461;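 active means primary screen active and over 50% activation in each of two duplicate runs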); settings: Fluo4 calcium fluorescence, at 1 µM; hits give high values
[4] = system: TRPC4 (transient receptor potential cation channel C4 beta), mouse; assay: positive allosteric modulators of mouse TRPC4, confirmation, cell-based, second round, Fluo-4, HEK293 TRPC4beta/mu-opioid, 1 µM (AID 2554;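 active means primary screen hit whose fluorescence ratio, in both repeats, exceeds the weak agonist control mean by 3 SD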); settings: DAMGO EC20, Fluo-4 calcium flux, at 1 µM; hits give high values
[5] = system: TRPC4 beta (transient receptor potential cation channel C4), mouse; assay: positive allosteric modulators of mouse TRPC4, confirmation, cell-based, Fluo-4, HEK293 TRPC4beta/mu-opioid (AID 2555;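 active means primary screen hit whose calcium fluorescence ratio, in both repeats, exceeds the weak agonist control mean by 3 SD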); settings: DAMGO EC20, Fluo-4 calcium flux, at 10 µM; hits give high values
[6] = target: Short transient receptor potential channel 4 (Mus musculus) (UniProt Q9QUQ5); assay: inhibitors of mouse TRPC4 channel, confirmation, cell-based, Fluo4, HEK293 TRPC4beta/mu-opioid (AID 2636); settings: DAMGO, Fluo4 calcium flux, at 10 µM; hits give high values
[7] = target: Short transient receptor potential channel 4 (Mus musculus) (UniProt Q9QUQ5); assay: inhibitors of mouse TRPC4 channel, confirmation, cell-based, second round, Fluo4, HEK293 TRPC4beta/mu-opioid, 1 µM (AID 2637;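 active means calcium signal ratio cut to more than 3 SD under the fully stimulated control mean yet still positive, in both repeats and the primary screen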); settings: Fluo4 calcium flux, DAMGO, at 1 µM; hits give high values
[8] = target: Short transient receptor potential channel 4 (Mus musculus) (UniProt Q9QUQ5); assay: mouse TRPC4 channel activators, dose response, cell-based, HEK293 TRPC4/mu-opioid, Fluo-4 calcium (AID 434937;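 active means primary screen activator hit with a dose response curve and TRPC4 channel activation at any tested dose; inactive means no activation, no dose response, or not a primary hit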)
[9] = target: Short transient receptor potential channel 4 (Mus musculus) (UniProt Q9QUQ5); assay: TRPC4 positive allosteric modulators, dose response, cell-based, HEK293 TRPC4/mu-opioid, Fluo-4 calcium, EC20 DAMGO (AID 434941;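 active means earlier screen potentiator hit that boosts the TRPC4 ion channel at some dose, with a dose response; inactive means no potentiation, no dose response, or not a prior hit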;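 further: calcium entry triggered by an EC20 dose of DAMGO at the co-expressed mu-opioid receptor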)
[10] = target: Short transient receptor potential channel 4 (Mus musculus) (UniProt Q9QUQ5); assay: mouse TRPC4 channel inhibitors, dose response, cell-based, HEK293 TRPC4/mu-opioid, Fluo-4 calcium (AID 434942;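 active means primary screen inhibitor hit that blocks the TRPC4 channel at some tested dose, yielding a dose curve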)
[11] = target: Short transient receptor potential channel 6 (Mus musculus) (UniProt Q61143); assay: inhibition of mouse TRPC6 channel, confirmation, selectivity assay for TRPC4 inhibitor project, cell-based, HEK293, membrane potential dye, duplicate (AID 434948;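 active means active in primary screen and both duplicates, each dropping signal beyond three positive-control SD with fluorescence still positive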); settings: HEK293 TRPC6, membrane potential dye fluorescence, at 10 µM, stimulated with maximal-effect acetylcholine; hits give high values
[12] = target: Short transient receptor potential channel 6 (Mus musculus) (UniProt Q61143); assay: activation of mouse TRPC6 channel, confirmation, selectivity assay for TRPC4 activator project, cell-based, HEK293, membrane potential dye, duplicate (AID 434950;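 active means membrane potential signal rise above negative control mean plus 3 SD in both duplicates, also active in the earlier TRPC4 screen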;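 on activation: 0% = buffer only wells and 100% = acetylcholine maximal-effect wells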); settings: HEK293 TRPC6, membrane potential fluorescence, at 10 µM; hits give high values
[13] = target: Short transient receptor potential channel 6 (Mus musculus) (UniProt Q61143); assay: TRPC6 potentiation by TRPC4 potentiator hits, confirmation, selectivity assay for TRPC4 potentiator project, HEK293 cells, membrane potential dye, duplicate (AID 434952;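 active means compound raising the membrane signal above positive-control mean plus 3 SD in both repeats, and a primary screen hit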); settings: HEK293 TRPC6, membrane potential dye fluorescence, at 10 µM, maximal acetylcholine added after compound; hits give high values
[14] = target: Short transient receptor potential channel 4 (Mus musculus) (UniProt Q9QUQ5); assay: calcium flux activators in TRPC4/5HT1a cells, counter-screen for TRPC4 activator project, cell-based, second counter screen, HEK293 TRPC4/5HT1a, Fluo-4 (AID 434977;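 active means calcium signal rise above buffer-control mean plus 5 SD in both duplicates, and also a hit in the primary screen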;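 on activation: plate controls were assay buffer for no effect and maximal serotonin response for full effect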); settings: Fluo-4 calcium flux, at 10 µM; hits give high values
[15] = calcium flux inhibitors in TRPC4/5HT1a cells, confirmation, counter-screen for TRPC4 inhibitor project, cell-based, second counter screen, HEK293 TRPC4/5HT1a, Fluo-4 (AID 434978;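 active means primary screen active whose calcium signal fell more than 3 SD beyond the full-serotonin control mean in both duplicate plates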;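 further: serotonin given first at submaximal then at maximal dose after compound preincubation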); settings: Fluo-4 calcium flux, at 10 µM, serotonin added to trigger calcium flux; hits give high values
[16] = system: TRPC4 (mouse), co-expressed with 5HT1a in HEK293; assay: calcium flux potentiators in TRPC4/5HT1a cells, confirmation, counter-screen for TRPC4 potentiator project, cell-based, second counter screen, HEK293 TRPC4/5HT1a, Fluo-4 (AID 434979;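 active means signal rise over 3 SD above mean of control wells given weak agonist, in both repeats and first screen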); settings: Fluo-4 calcium flux, at 10 µM, serotonin added at its EC20 dose; hits give high values
[17] = calcium flux activation in mu-opioid HEK293 cells, confirmation, counter-screen for TRPC4 activator project, cell-based, HEK293 mu-opioid receptor line (AID 449723;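 active means hit in primary screen, with calcium signal over 5 SD above buffer well mean in both duplicates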;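 further: counter screen cells carry the mu-opioid receptor alone and lack TRPC4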); settings: Fluo-4 calcium fluorescence, at 10 µM; hits give high values
[18] = calcium flux enhancement in mu-opioid HEK293 cells, confirmation, counter-screen for TRPC4 allosteric potentiator project, cell-based, HEK293 mu-opioid receptor line (AID 449724;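 active means calcium signal rise more than 3 SD above the low-dose agonist control mean, in both duplicate plates and the primary screen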); settings: Fluo-4 calcium flux, at 10 µM, compound added before EC20 DAMGO stimulus; hits give high values
[19] = nonspecific thallium flux increase in parental CHO-K1, confirmation, counter-screen for KCNQ2 potentiator project, cell-based, FluxOR thallium flux, duplicate (AID 2282;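 active means signal rise of at least 3 SD above the untreated control mean, in both duplicate wells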;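 further: counter screen of KCNQ2 potentiator hits so any rise reflects channel-independent effects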); settings: parental CHO-K1 cells, FluxOR thallium flux fluorescence; at 10 µM; hits give high values; zero = vehicle mean+3SD, 100% = vehicle-minus-blank window
[20] = target: Potassium voltage-gated channel subfamily KQT member 1 (Homo sapiens) (UniProt P51787); assay: human KCNQ1 channel potentiation off-target, confirmation, selectivity assay for KCNQ2 potentiator project, cell-based, CHO, FluxOR thallium flux (AID 2283;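 active means fluorescence ratio rise of at least 3 SD of vehicle wells above their mean, in both replicate wells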;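 further: 0% = vehicle mean plus 3 SD and 100% = vehicle minus unstimulated blank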); settings: CHO KCNQ1 stable, FluxOR thallium flux fluorescence; at 10 µM; hits give high values; beyond 3SD, as % of vehicle-control signal
[21] = target: Potassium voltage-gated channel subfamily KQT member 2 (Rattus norvegicus) (UniProt O88943); assay: rat KCNQ2 channel potentiators, confirmation, cell-based, CHO, FluxOR thallium flux, duplicate (AID 2287;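 active means fluorescence ratio rising 3 SD or more over the vehicle control mean in both replicates, plus primary screen hit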;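 further: peak minus minimum thallium fluorescence divided by baseline after K/Tl stimulus; 0% = vehicle mean plus 3 SD and 100% = vehicle minus unstimulated blank difference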); settings: CHO-KCNQ2 cells, FluxOR thallium flux fluorescence; at 10 µM; hits give high values
[22] = target: Potassium voltage-gated channel subfamily KQT member 2 (Rattus norvegicus) (UniProt O88943); assay: potentiators of retigabine-insensitive KCNQ2 W236L, mechanism study for KCNQ2 potentiator project, cell-based, rat KCNQ2 W236L, CHO, automated patch clamp (AID 2558;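 active means current increase at least 3 SD of the untreated controls above them in both duplicate recordings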); settings: at 25 µM; outcome: automated patch clamp current
[23] = thallium flux activation in parental CHO cells, counter-screen for KCNQ1 potentiator project (AID 493006;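 active means duplicate-averaged activation above buffer control mean plus 5 SD of those controls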;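 further: fluorescence ratio of max minus min over baseline after K+ and Tl+ depolarization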); settings: parental CHO-K1 cells, FluxOR thallium flux, at 10 µM; hits give high values
[24] = target: Potassium voltage-gated channel subfamily KQT member 1 (Homo sapiens) (UniProt P51787); assay: KCNQ1 potassium channel potentiators, confirmation, FluxOR thallium flux, CHO cells, duplicates (AID 493007;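 active means potentiation averaged over duplicate wells exceeding buffer-only control mean by more than 3 SD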;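 further: 0% = buffer-only wells and 100% = R-L3 activator control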); settings: KCNQ1 cell line, FluxOR thallium flux fluorescence, at 10 µM; hits give high values, % of reference activator effect, buffer zero
[25] = target: Potassium voltage-gated channel subfamily KQT member 2 (Rattus norvegicus) (UniProt O88943); assay: rat KCNQ2 channel potentiation, selectivity assay for KCNQ1 potentiator project, KCNQ2-CHO-K1 cells (AID 493009;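 active means mean duplicate potentiation above the buffer control mean plus 5 SD of buffer wells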;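 further: assay conditions were tuned for KCNQ1 rather than KCNQ2 modulators; signal is max minus min fluorescence divided by baseline after thallium stimulus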); settings: FluxOR thallium flux fluorescence, at 10 µM; hits give high values, scaled: buffer 0, activator control 100
[26] = target: Potassium voltage-gated channel subfamily KQT member 1 (Homo sapiens) (UniProt P51787); assay: KCNQ1 channel current potentiators, confirmation, orthogonal assay for KCNQ1 potentiator project, IonWorks patch clamp, KCNQ1-CHO cells (AID 493184;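 active means current rise at least 3 SD above the untreated control mean in each of two repeat wells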); settings: automated patch clamp current, at 10 µM; hits give high values
[27] = target: Short transient receptor potential channel 4 (Mus musculus) (UniProt Q9QUQ5); assay: mouse TRPC4 membrane potential modulation by TRPC6 hits, confirmation, selectivity assay for TRPC6 inhibitor project, cell-based, second specificity screen, HEK293 TRPC4/mu-opioid (AID 2776;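 active means compounds whose fluorescence signal differed from control wells by over 3 SD, either direction, in both duplicate plates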); settings: HEK293 TRPC4/MOR, membrane potential dye fluorescence, at 10 µM, channel activated by saturating DAMGO dose; hits give high values
[28] = system: transient receptor potential cation channel C4 (TRPC4), mouse; assay: mouse TRPC4 modulation by TRPC6 hits, confirmation, selectivity assay for TRPC6 inhibitor project, cell-based, HEK293 TRPC4/mu-opioid, membrane potential dye (AID 2777;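 active means rise or fall in signal beyond 3 SD of buffer-only wells in both replicate plates, either sign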;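 further: integrated kinetic ratio of fluorescence range over baseline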); settings: membrane potential fluorescence, at 10 µM
[29] = nonspecific membrane potential effects, parental HEK293, confirmation, counter-screen for TRPC6 inhibitor project, cell-based, second counter screen (AID 2779;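 active means membrane potential signal moving either way by over 3 SD of the maximum-effect control, in both duplicate plates, meaning non-specific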); settings: parental HEK293 membrane potential dye fluorescence; at 10 µM; maximal acetylcholine challenge after compound addition
[30] = membrane potential modulation in parental HEK293, confirmation, counter-screen for TRPC6 inhibitor project, cell-based (AID 2780;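 active means membrane potential signal shifting up or down by more than 3 SD of buffer-only wells, on both duplicate plates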;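 further: plate controls were buffer EC0 wells for no effect and acetylcholine ECmax wells for full effect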); settings: parental HEK293 membrane potential dye fluorescence; at 10 µM
[31] = target: Short transient receptor potential channel 6 (Mus musculus) (UniProt Q61143); assay: mouse TRPC6 channel inhibitors, confirmation, HEK293 cells, membrane potential dye, duplicate (AID 488960;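 active means fluorescence ratio falls more than 5 SD below the full-stimulation control mean, in both duplicate runs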); settings: ACh-evoked depolarization, at 10 µM; hits give high values
[32] = target: Short transient receptor potential channel 6 (Mus musculus) (UniProt Q61143); assay: mouse TRPC6 channel activators, confirmation, HEK293 cells, membrane potential dye, duplicate (AID 488961;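 active means ratio signal rise beyond 5 SD above unstimulated control wells' mean, seen in both duplicate runs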); settings: HEK293-TRPC6 membrane potential dye fluorescence, FDSS, at 10 µM; hits give high values

Chain of Short transient receptor potential channel 4 (Mus musculus) (Q9QUQ5 whole entry, looked up): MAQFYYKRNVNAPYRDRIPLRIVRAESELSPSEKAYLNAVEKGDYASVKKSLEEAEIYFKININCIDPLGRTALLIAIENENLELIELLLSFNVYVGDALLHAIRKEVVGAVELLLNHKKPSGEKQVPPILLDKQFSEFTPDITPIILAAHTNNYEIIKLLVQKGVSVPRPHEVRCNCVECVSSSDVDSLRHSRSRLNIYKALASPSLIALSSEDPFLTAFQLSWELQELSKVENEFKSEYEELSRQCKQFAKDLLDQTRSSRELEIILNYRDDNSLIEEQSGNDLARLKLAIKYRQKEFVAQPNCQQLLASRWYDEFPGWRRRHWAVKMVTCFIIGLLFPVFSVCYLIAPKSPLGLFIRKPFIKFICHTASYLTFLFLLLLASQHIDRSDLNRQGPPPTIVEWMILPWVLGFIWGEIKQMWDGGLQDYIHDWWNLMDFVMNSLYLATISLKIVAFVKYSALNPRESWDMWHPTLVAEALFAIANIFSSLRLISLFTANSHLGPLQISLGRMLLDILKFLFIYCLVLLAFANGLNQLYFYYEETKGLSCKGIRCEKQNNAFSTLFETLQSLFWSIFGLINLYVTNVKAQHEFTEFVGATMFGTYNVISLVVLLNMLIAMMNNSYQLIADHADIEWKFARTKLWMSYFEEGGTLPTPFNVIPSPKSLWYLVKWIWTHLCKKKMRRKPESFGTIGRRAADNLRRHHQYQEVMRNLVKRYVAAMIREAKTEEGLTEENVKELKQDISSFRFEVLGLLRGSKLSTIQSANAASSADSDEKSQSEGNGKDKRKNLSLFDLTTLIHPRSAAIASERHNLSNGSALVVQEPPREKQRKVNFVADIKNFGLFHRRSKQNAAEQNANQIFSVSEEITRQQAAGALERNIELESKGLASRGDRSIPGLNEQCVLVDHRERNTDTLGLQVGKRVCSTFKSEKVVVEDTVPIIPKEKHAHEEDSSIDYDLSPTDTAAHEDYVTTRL
Chain of Potassium voltage-gated channel subfamily KQT member 1 (Homo sapiens) (P51787 whole entry, looked up): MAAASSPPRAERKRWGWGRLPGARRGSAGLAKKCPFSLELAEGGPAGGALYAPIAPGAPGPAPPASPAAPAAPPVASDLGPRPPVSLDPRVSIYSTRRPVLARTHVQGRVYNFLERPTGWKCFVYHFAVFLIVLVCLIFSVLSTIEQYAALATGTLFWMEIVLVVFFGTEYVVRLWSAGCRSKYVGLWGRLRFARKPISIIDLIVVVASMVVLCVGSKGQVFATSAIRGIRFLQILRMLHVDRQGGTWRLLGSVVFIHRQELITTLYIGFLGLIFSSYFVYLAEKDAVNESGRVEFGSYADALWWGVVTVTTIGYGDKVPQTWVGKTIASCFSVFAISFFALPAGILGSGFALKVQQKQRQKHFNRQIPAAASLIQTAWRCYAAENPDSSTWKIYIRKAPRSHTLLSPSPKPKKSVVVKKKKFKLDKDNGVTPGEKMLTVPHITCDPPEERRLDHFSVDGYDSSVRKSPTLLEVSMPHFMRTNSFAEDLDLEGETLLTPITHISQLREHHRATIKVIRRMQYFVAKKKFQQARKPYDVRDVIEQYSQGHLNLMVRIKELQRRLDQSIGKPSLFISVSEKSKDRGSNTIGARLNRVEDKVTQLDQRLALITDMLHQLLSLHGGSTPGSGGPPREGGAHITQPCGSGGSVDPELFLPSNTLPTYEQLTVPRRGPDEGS
Chain of Short transient receptor potential channel 6 (Mus musculus) (Q61143 whole entry, looked up): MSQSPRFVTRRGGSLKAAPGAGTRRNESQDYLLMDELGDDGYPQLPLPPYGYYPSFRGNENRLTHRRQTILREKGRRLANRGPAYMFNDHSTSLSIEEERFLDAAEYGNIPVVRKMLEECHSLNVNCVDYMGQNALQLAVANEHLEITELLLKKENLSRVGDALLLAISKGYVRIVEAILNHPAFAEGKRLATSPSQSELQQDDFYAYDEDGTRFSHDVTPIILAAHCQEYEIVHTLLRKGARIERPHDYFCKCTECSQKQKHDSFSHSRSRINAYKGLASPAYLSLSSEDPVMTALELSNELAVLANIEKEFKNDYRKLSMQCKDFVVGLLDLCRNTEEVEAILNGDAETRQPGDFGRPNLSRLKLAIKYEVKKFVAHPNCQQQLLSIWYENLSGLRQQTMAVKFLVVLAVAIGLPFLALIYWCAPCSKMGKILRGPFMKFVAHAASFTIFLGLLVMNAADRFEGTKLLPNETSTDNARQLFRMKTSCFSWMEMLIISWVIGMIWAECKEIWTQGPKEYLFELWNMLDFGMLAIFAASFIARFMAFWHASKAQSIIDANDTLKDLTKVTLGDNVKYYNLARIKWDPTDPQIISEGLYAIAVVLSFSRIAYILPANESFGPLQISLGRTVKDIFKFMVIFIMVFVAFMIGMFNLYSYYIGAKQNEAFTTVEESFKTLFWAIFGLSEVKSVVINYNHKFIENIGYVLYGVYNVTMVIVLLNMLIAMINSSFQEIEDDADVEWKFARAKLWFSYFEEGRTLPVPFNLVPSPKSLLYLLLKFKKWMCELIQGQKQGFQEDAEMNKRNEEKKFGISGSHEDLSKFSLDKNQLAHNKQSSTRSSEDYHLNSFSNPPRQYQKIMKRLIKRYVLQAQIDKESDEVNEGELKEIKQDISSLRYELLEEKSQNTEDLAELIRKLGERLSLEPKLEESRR

FC(F)(F)c1cccc(NC(=S)Nc2cccc(Cl)c2)c1
inactive: outcome [1]

CCCCc1ccc(NC(=O)CSc2nnc(C)c(=O)n2N)cc1
active: potentiation [5] 14% | potentiation [16] 43.5%
inactive: outcome [2] | outcome [3] | outcome [4] | outcome [6] | outcome [7] | outcome [8] | outcome [9] | outcome [10] | outcome [11] | outcome [12] | outcome [13] | outcome [14] | outcome [15] | outcome [17] | outcome [18]

CCCCCc1ccc(OCCCC[n+]2ccccc2)c(CCCCC)c1
inactive: outcome [2] | outcome [3] | outcome [4] | outcome [5] | outcome [6] | outcome [7] | outcome [8] | outcome [9] | outcome [10] | outcome [11] | outcome [12] | outcome [13] | outcome [14] | outcome [15] | outcome [16] | outcome [17] | outcome [18]

O=c1c2cc(Br)ccc2nc(-c2cccc(Cl)c2)n1O
inactive: activity increase over 3SD of controls [19] -14.4% | outcome [3] | outcome [4] | outcome [5] | outcome [22] | outcome [6] | outcome [7] | outcome [9] | outcome [10] | outcome [11] | outcome [13] | outcome [15] | outcome [16] | outcome [18] | outcome [26]
active: activation over 3SD threshold [20] 68.1% | potentiation, less the hit threshold [21] 84.4% | activation [2] 223% | activation [12] 38.5% | activation [14] 63.4% | activation [17] 20.3% | activation [23] 803% | potentiation [24] 257% | potentiation [25] 703%

CCCCOc1ccc(CSC(=N)N)cc1[N+](=O)[O-]
active: inhibition [27] 77.5% | membrane potential signal change [30] -186% | potentiation [16] 22.3%
inactive: outcome [2] | outcome [3] | outcome [4] | outcome [5] | outcome [6] | outcome [7] | outcome [28] | outcome [29] | outcome [8] | outcome [9] | outcome [10] | outcome [11] | outcome [12] | outcome [13] | outcome [14] | outcome [15] | outcome [17] | outcome [18] | outcome [31] | outcome [32]

Reference: PubChem BioAssay
